This note sets out measurements from the supplement of paper PMC8007513.

The subject of this test is Trichoderma virens ATCC 9645. Put plainly: growth yield (OD600) with compound + IPBC relative to untreated control; higher = less growth inhibition. To be noted: compound concentration: 100 uM, IPBC concentration: 200 ng/ml. The gist of the method:
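Growth appears as means of duplicate screens, relative to the control containing neither agent. To obtain it, OD600 was read on a BioTek EL800 at 40 h and 72 h. The cultures were 100 μl aliquots in 96-well plates at 30 °C, holding Trichoderma virens ATCC 9645 spores at 15,000 spores ml^−1 in potato dextrose broth, library compounds at 100 μM final, and, in some wells, a biocide at 200 ng ml^−1.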

Counter-ions that a name gives are not always drawn. ± gives the standard error. The whole screen tested about 1,300 compounds, of which about 130 (10%) showed an effect of 50% or more. The sample as a whole holds a higher share of strong results than the screen did.

Take `CN1CCN(C(c2ccccc2)c2ccccc2)CC1` [Cyclizine hydrochloride] + CCCCNC(=O)OCC#CI [3-iodo-2-propynyl butylcarbamate (IPBC)]: the growth yield was 82.6 ± 1.3% (40 h) and 87.6 ± 2% (72 h).

For `C(=C\c1ccccc1)/CN1CCN(C(c2ccccc2)c2ccccc2)CC1` [Cinnarizine] + CCCCNC(=O)OCC#CI [3-iodo-2-propynyl butylcarbamate (IPBC)], the growth yield stood at 34.9 ± 5.1% (40 h) and 93.1 ± 4% (72 h).

Regarding `Fc1ccc(C(c2ccc(F)cc2)N2CCN(C/C=C/c3ccccc3)CC2)cc1` [Flunarizine dihydrochloride] + CCCCNC(=O)OCC#CI [3-iodo-2-propynyl butylcarbamate (IPBC)], the growth yield by setting is: (40 h) 3.81 ± 0.32%; (72 h) 3.78 ± 0.42%.

In the case of `OCCOCCN1CCN(C(c2ccccc2)c2ccc(Cl)cc2)CC1` (centres undefined) [Hydroxyzine dihydrochloride] + CCCCNC(=O)OCC#CI [3-iodo-2-propynyl butylcarbamate (IPBC)], the growth yield (40 h) was 76.08 ± 0.16% and the growth yield (72 h) was 95.9 ± 2.5%.

On to `O=C(O)COCCN1CCN(C(c2ccccc2)c2ccc(Cl)cc2)CC1` (centres undefined) [Cetirizine dihydrochloride] + CCCCNC(=O)OCC#CI [3-iodo-2-propynyl butylcarbamate (IPBC)], for which the growth yield (40 h) turned out to be 88.5 ± 6.8% and the growth yield (72 h) was 93.8 ± 3.8%.

For `COc1ccc(CN2CCN(C(c3ccc(F)cc3)c3ccc(F)cc3)CC2)c(OC)c1OC` [Lomerizine hydrochloride] + CCCCNC(=O)OCC#CI [3-iodo-2-propynyl butylcarbamate (IPBC)], the growth yield (40 h) came out at 71.8 ± 5.7% and the growth yield (72 h) worked out at 97.4 ± 4.9%.

`CC(C)NC[C@H](O)COc1ccc(CC(N)=O)cc1` [(S)-(-)-Atenolol] + CCCCNC(=O)OCC#CI [3-iodo-2-propynyl butylcarbamate (IPBC)]: the growth yield was found to be 82.8 ± 1.8% (40 h) and 88.2 ± 0.1% (72 h).

Take `O=C(Nc1ccc([N+](=O)[O-])cc1Cl)c1cc(Cl)ccc1O` [Niclosamide] + CCCCNC(=O)OCC#CI [3-iodo-2-propynyl butylcarbamate (IPBC)]: the growth yield is, setting by setting: (40 h) 83.7 ± 2.4%; (72 h) 90.4 ± 2.5%.

As for `CC(C)[C@H](N)C(=O)OCCOCn1cnc2c(=O)nc(N)[nH]c21` [Valacyclovir hydrochloride] + CCCCNC(=O)OCC#CI [3-iodo-2-propynyl butylcarbamate (IPBC)], the growth yield is, setting by setting: (40 h) 86.7 ± 3.2%; (72 h) 96.4 ± 2.6%.

Consider `CN1C(=O)CCS(=O)(=O)C1c1ccc(Cl)cc1` (centres undefined) [Chlormezanone] + CCCCNC(=O)OCC#CI [3-iodo-2-propynyl butylcarbamate (IPBC)], for which the growth yield runs as follows: (40 h) 86.7 ± 3.2%; (72 h) 92.5 ± 1.7%.

`Cc1[nH]c(=O)c(C#N)cc1-c1ccncc1` [Milrinone] + CCCCNC(=O)OCC#CI [3-iodo-2-propynyl butylcarbamate (IPBC)]: the growth yield (40 h) was found to be 89.11 ± 0.48% and the growth yield (72 h) came out at 92.9 ± 1.9%.

`Nc1cc(-c2ccncc2)c[nH]c1=O` [Amrinone] + CCCCNC(=O)OCC#CI [3-iodo-2-propynyl butylcarbamate (IPBC)]: the growth yield (40 h) was 106% and the growth yield (72 h) worked out at 41.3%.

With `CCCNC(C)C(=O)Nc1ccccc1C` (centres undefined) [Prilocaine hydrochloride] + CCCCNC(=O)OCC#CI [3-iodo-2-propynyl butylcarbamate (IPBC)], the growth yield reads like this: (40 h) 86.4%; (72 h) 95.54 ± 0.52%.

With `C[C@H]1NC(=O)NC1=O` [Methylhydantoin-5-(D)] + CCCCNC(=O)OCC#CI [3-iodo-2-propynyl butylcarbamate (IPBC)], the growth yield was found to be 97.4 ± 14% (40 h) and 95.4 ± 8.4% (72 h).

For `CN1[C@@H]2C[C@@H](OC(=O)[C@H](CO)c3ccccc3)C[C@H]1[C@@H]1O[C@@H]12` [Scopolamine hydrochloride] + CCCCNC(=O)OCC#CI [3-iodo-2-propynyl butylcarbamate (IPBC)], the growth yield came to 94.4 ± 7.9% (40 h) and 94.1 ± 3.5% (72 h).

With `Cc1cnc(C(=O)O)c[n+]1[O-]` [Acipimox] + CCCCNC(=O)OCC#CI [3-iodo-2-propynyl butylcarbamate (IPBC)], the growth yield is 85.3 ± 0.48% (40 h) and 90.72 ± 0.1% (72 h).

Consider `Nc1ncnc2c1ncn2[C@@H]1O[C@H](CO)[C@@H](O)[C@@H]1O` [Vidarabine] + CCCCNC(=O)OCC#CI [3-iodo-2-propynyl butylcarbamate (IPBC)], for which the growth yield (40 h) was 121 ± 11% and the growth yield (72 h) stood at 109 ± 7.3%.

As for `Nc1nc(=S)c2ncn([C@@H]3O[C@H](CO)[C@@H](O)[C@H]3O)c2[nH]1` [Thioguanosine] + CCCCNC(=O)OCC#CI [3-iodo-2-propynyl butylcarbamate (IPBC)], the growth yield is, setting by setting: (40 h) 46.1 ± 0.64%; (72 h) 88.3 ± 2.3%.

For `Nc1nc(F)nc2c1ncn2[C@@H]1O[C@H](CO)[C@@H](O)[C@@H]1O` [Fludarabine] + CCCCNC(=O)OCC#CI [3-iodo-2-propynyl butylcarbamate (IPBC)], the growth yield was determined as 85.3 ± 2.4% (40 h) and 86.6 ± 1.1% (72 h).

`CN(C)CCCO[C@@H]1[C@H]2OC(C)(C)O[C@H]2O[C@@H]1[C@H](O)CO` [Amiprilose hydrochloride] + CCCCNC(=O)OCC#CI [3-iodo-2-propynyl butylcarbamate (IPBC)]: the growth yield by setting is: (40 h) 89.4 ± 4.9%; (72 h) 93.3 ± 4.6%.

On to `CCc1cc(C(N)=S)ccn1` [Ethionamide] + CCCCNC(=O)OCC#CI [3-iodo-2-propynyl butylcarbamate (IPBC)], for which the growth yield runs as follows: (40 h) 82 ± 2.5%; (72 h) 90.61 ± 0.63%.

As to `CC1=C(C(=O)O)N2C(=O)[C@@H](NC(=O)[C@H](N)c3ccc(O)cc3)[C@H]2SC1` [Cefadroxil] + CCCCNC(=O)OCC#CI [3-iodo-2-propynyl butylcarbamate (IPBC)], the growth yield is, setting by setting: (40 h) 81.5 ± 1.8%; (72 h) 88.5 ± 1.5%.

For the compound `C=CCN1CC[C@]23c4c5ccc(O)c4O[C@H]2C(=O)CC[C@@]3(O)[C@H]1C5` [Naloxone hydrochloride] + CCCCNC(=O)OCC#CI [3-iodo-2-propynyl butylcarbamate (IPBC)], the growth yield by setting is: (40 h) 98.2 ± 3.5%; (72 h) 101 ± 3.5%.

For `CC[N+](C)(CC)CCOC(=O)C1c2ccccc2Oc2ccccc21` [Methantheline bromide] + CCCCNC(=O)OCC#CI [3-iodo-2-propynyl butylcarbamate (IPBC)], the growth yield runs as follows: (40 h) 82 ± 1.9%; (72 h) 88.5 ± 2.1%.

Consider `Fc1ccc(C(OCCN2CCN(CCCc3ccccc3)CC2)c2ccc(F)cc2)cc1` + CCCCNC(=O)OCC#CI [3-iodo-2-propynyl butylcarbamate (IPBC)], for which the growth yield worked out at 13.3 ± 4.8% (40 h) and 65.3 ± 6.4% (72 h).

Turning to `Clc1ccc(C(OCCN2CCCCC2)c2ccccc2)cc1` (centres undefined) [Cloperastine hydrochloride] + CCCCNC(=O)OCC#CI [3-iodo-2-propynyl butylcarbamate (IPBC)], the growth yield is, setting by setting: (40 h) 78.6 ± 0.79%; (72 h) 95.1 ± 2%.

As for `O=c1[nH]c2ccccc2n1C1CCN(CCCC(c2ccc(F)cc2)c2ccc(F)cc2)CC1` [Pimozide] + CCCCNC(=O)OCC#CI [3-iodo-2-propynyl butylcarbamate (IPBC)], the growth yield is 111 ± 8.3% (40 h) and 136 ± 2.7% (72 h).
